Screen size: about 130,000 compounds; about 2,500 (1.9%) were called active.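 Rule for the calls: active = signal ratio slope over the read window, or its plate-corrected B-score, at least 3 SD from the plate mean, either direction; inactive = the rest.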 Only a selection was taken, and actives are over-represented in it overall.
Each compound was assayed against ATP-sensitive inward rectifier potassium channel 1 (Homo sapiens) (UniProt P48048) (assay: ROMK potassium channel modulators, primary screen, cell-based, thallium flux, MLSMR library (AID 1918;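 note: B-score of the F/F0 ratio slope over 7 to 12 s after thallium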)). Details: Tet-inducible ROMK, thallium flux fluorescence; at 10 µM; actives lie on both sides.
Sequence of ATP-sensitive inward rectifier potassium channel 1 (Homo sapiens) (P48048 whole entry, looked up): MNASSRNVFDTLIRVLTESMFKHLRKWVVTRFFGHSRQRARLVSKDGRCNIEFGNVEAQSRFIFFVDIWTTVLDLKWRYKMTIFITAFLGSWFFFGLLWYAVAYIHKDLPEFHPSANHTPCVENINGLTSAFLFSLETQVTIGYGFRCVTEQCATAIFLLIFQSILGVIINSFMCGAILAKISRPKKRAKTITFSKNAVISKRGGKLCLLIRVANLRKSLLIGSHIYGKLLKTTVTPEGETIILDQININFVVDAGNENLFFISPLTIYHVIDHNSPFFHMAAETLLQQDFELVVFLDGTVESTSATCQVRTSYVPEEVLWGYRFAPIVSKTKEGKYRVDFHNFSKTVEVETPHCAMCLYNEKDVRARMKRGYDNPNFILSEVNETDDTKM

B-score, active:
CC1(C)C=C2[C@H]3CC[C@@H]4[C@@]5(C)CCC(=O)C(C)(C)[C@@H]5CC[C@@]4(C)[C@]3(C)CC[C@@]2(C(=O)O)CC1 3.78
COc1ccc(C2=CC(c3cccc(OC)c3)n3nnnc3N2)cc1 (stereo not drawn) -4.22
Cc1ccc(CNC(=O)C2CC(=O)N(C3CCCCCCC3)C2)cc1 (stereo not drawn) -2.38
O=C(Nc1ccccc1Cl)/C(Cl)=C(\Cl)S(=O)c1ccccc1 (stereo not drawn) -4.2
O=C(NC(Nc1nc2ccc([N+](=O)[O-])cc2s1)(C(F)(F)F)C(F)(F)F)c1ccccc1 -4.53
CNc1nccc(-c2ccc(Cl)cc2)c1C#N -3.41
CCCN(CCC)CC(O)COc1ccccc1C(=O)Nc1ccccc1 (stereo not drawn) -3.37
Oc1ccc2ccccc2c1N=Nc1nccs1 2.22
N#C/C(=C\c1ccccc1C(F)(F)F)C(=O)Nc1ccccc1F -4.23
COc1ccccc1-n1c(C)nc2cc(C(=O)NCc3ccc4c(c3)OCO4)ccc21 2.52
O=C(CN1C(=O)NC(Cc2ccccc2)(Cc2ccccc2)C1=O)NCC1CCCCC1 -4.09
O=C(O)c1ccc2c(c1)C(=O)N(c1ccc(/C=C/C(=O)c3ccccc3)cc1)C2=O -2.93
CCOC(=O)Cc1csc(SCC(=O)NC(C)C23CC4CC(CC(C4)C2)C3)n1 (stereo not drawn) -3.3
CCOc1cc(C(=O)N2CCc3cc(OC)c(OC)cc3C2)ccc1OC(F)F 4.09
Nc1ccccc1SC(C[N+](=O)[O-])c1ccccc1 (stereo not drawn) -8.64
O=C(CCl)N(Cc1cccc([N+](=O)[O-])c1)c1cccc(Cl)c1 -3.06
CC(=O)Nc1cccc(OCC(=O)/C=C2\N(C)c3ccccc3C2(C)C)c1 -3.01
Cc1cccc2cc(CN(Cc3nnnn3Cc3ccccc3)C3CCCC3)c(=O)[nH]c12 -4.07
CCOC(=O)c1c(NC(=O)CCl)sc(C(=O)N(CC)CC)c1C 1.96

B-score, inactive:
CC(C)N1CCC(=NNc2ccc([N+](=O)[O-])cc2S(=O)(=O)N2CCOCC2)CC1 -0.739
COc1ccc(CCNC(=O)COC(=O)Cc2cc(OC)c(OC)c(OC)c2)cc1 0.986
Cc1cccc(C)c1OCC(O)CN1CCCCC1 (stereo not drawn) 0.161
Cc1ccc(S(=O)(=O)N(C)C2(C)CCS(=O)(=O)C2)cc1 (stereo not drawn) 1.47
CN(CC(=O)Nc1ccc(N2CCOCC2)cc1)CC(=O)Nc1ccccc1[N+](=O)[O-] -0.00205
Cc1ccc(C(=O)N/C(=C\c2ccco2)C(=O)N2CCSCC2)cc1C 1.44
COc1ccc(/C=N/NC(=O)C(C)N(c2ccc(OC)cc2)S(C)(=O)=O)cc1 (stereo not drawn) -0.0127
CCN(C(=O)CSc1nc2ccccc2n1CC)C1CCS(=O)(=O)C1 (stereo not drawn) -1.63
Cc1ccnc(NC(=O)CCC(=O)N(CC(=O)NCc2ccccc2)Cc2ccco2)c1 -0.274
Cc1cccc2cc(C#N)c(N3CCCC3)nc12 -0.0822
O=C(NC(=S)Nc1ccc(S(=O)(=O)N2CCOCC2)cc1)c1ccccc1[N+](=O)[O-] -0.648
CCOC(=O)C(C)Oc1cccc2c(=O)n(CC(=O)NCCc3ccc(OC)c(OC)c3)ccc12 (stereo not drawn) -0.831
CNC(=S)NNC(=O)c1cccn(Cc2ccccc2)c1=O 0.643
Cc1[nH]c2ccccc2c1/C=C(/C#N)C(=O)NC(C)C 0.27
COc1cc(-n2c(C)nc3cc(C(=O)NCc4ccco4)ccc32)cc(OC)c1OC 2.33
CN(C)S(=O)(=O)c1cccc(NC(=O)COC(=O)/C=C/c2cccs2)c1 0.12
O=C(O)CCC(=O)Nc1nc2ccc([N+](=O)[O-])cc2s1 0.0361
CCc1nc2ccccc2c(C(=O)NCc2ccc(OC)cc2)c1C 0.0138
Cc1ccc(C)c(-n2cc(CN3CCN(C(=O)c4ncn[nH]4)CC3)c(-c3ccccc3)n2)c1 -0.754
Cc1nn(C)c(Oc2ccccc2)c1[N+](=O)[O-] 0.573
O=C(CSc1nc2ccccc2o1)N/N=C/c1ccccc1C(=O)O 0.754
Cc1ccc(S(=O)(=O)N2CCC(N3CCCCCC3)CC2)cc1 0.651
CCCOc1ccc(C(=O)NCCc2ccccc2)cc1 0.056
COc1cc2c(C(=O)N3CCN(C)CC3)c(CSc3ccccc3)n(C)c2cc1Br -0.529
CCOC(=O)C1CCN(S(=O)(=O)c2cc(F)ccc2OC)CC1 -0.346
CCOC(=O)C1(CC2CCCCO2)CCN(Cc2nc(-c3cccs3)oc2C)CC1 (stereo not drawn) -0.7
Cc1cccc(C(=O)Nc2ccccc2C(=O)NCc2cccnc2)c1 -0.294
Cc1cc(=O)oc2c1c(C)nn2-c1ccc(Cl)cc1 0.108
Cc1ccc(-c2csc(NC(=O)c3cnccn3)n2)cc1C 1.18
CCOC(=O)C1CCCN(C(=O)COc2ccc(N(C)S(=O)(=O)c3ccc(C)cc3)cc2)C1 (stereo not drawn) 0.882
CCCN(Cc1cc2cccc(C)c2[nH]c1=O)S(C)(=O)=O -0.178
COc1ccc(C(=O)N2CC3(C)CC2CC(C)(C)C3)cc1OC (stereo not drawn) 0.464
Cc1ccc(NC(=O)c2cccnc2C(=O)Nc2ccc(C)cc2)cc1 0.166
CCN(CC)C(=O)CN(c1cccc(OC)c1)S(=O)(=O)c1ccc(C)cc1 0.523
COc1ccc(C(C)=O)cc1CSc1nc2nc(C)cc(C)n2n1 1.28
O=C(NNC(=S)NCc1ccco1)C(c1ccccc1)c1ccccc1 -0.0839
CC(=O)Nc1ccc(NC(=O)CSc2nnc(COc3ccccc3C)n2CC2CCCO2)cc1 (stereo not drawn) -0.134
CC(=O)Oc1ccc(C)cc1N1C(=O)c2ccc(C(=O)O)cc2C1=O 0.575
N#Cc1c(-c2ccc(F)cc2)nc(-c2ccccc2)[nH]c1=O -1.43
Cc1ccc(/C=C(\C#N)C(=O)Nc2cccc3ncccc23)o1 -0.963
CC(NC(=O)c1ccc(N2CCNCC2)c([N+](=O)[O-])c1)C12CC3CC(CC(C3)C1)C2 (stereo not drawn) -1.39
Cc1cccc(NC(=O)c2ccc3nsnc3c2)c1C 0.488
COc1ccc(NC(=S)Nc2ccc(S(N)(=O)=O)cc2)c(C)c1 0.982
O=c1c2c(nc3cc(-c4cccc(Cl)c4)[nH]n13)CCCC2 -0.277
Cc1cccc(NC(=O)CSc2nnc(CCNC(=O)OC(C)(C)C)o2)c1C 0.146
CCC(CC)c1nnc(NC(=O)c2nn(C)c(=O)c3ccccc23)s1 -0.146
CCOC(=O)Cc1csc(NC(=O)CSc2nnc(-c3cccnc3)n2Cc2ccco2)n1 0.0388
CCOC(=O)NC(=O)/C(C#N)=C\c1ccccc1 -1.48
OCC1(Cc2ccccc2C(F)(F)F)CCN(Cc2cccc3cnccc23)CC1 -2.15
c1ccc(C2c3[nH]c4ccccc4c3CCN2Cc2cccn2-c2cccnc2)nc1 (stereo not drawn) -0.00648
COc1ccccc1-n1ccnc1SCC(=O)NC(C)(C)C -0.243
CN1CCN(CC(=O)Nc2cccc([N+](=O)[O-])c2)CC1 0.51
CN1CCNC(=O)C1CC(=O)N1CC=C(c2ccc(F)cc2)CC1 (stereo not drawn) -0.128
CCCN(CC(=O)Nc1ccc(C(N)=O)cc1)CC(=O)Nc1ccccc1C 2.09
COc1ccccc1Cn1c(C)nnc1-c1cnn(C)c1N 0.26
CN(C)c1ccc2c(=O)[nH][nH]c(=O)c2c1 0.291
CC(NC(=O)COC(=O)c1cc(=O)[nH]c2ccccc12)c1ccccc1 (stereo not drawn) -0.0559
CSc1cc(C)[nH]c(=O)n1 0.14
CSc1cccc(NC(=S)N(C(C)C)C(C)c2ccccn2)c1 (stereo not drawn) -0.872
CCC(C(=O)Nc1ccc(C(C)C)cc1)c1ccccc1 (stereo not drawn) -0.192
COc1ccc(C(=O)NC2CCN(C(=S)Nc3ccccc3)CC2)cc1 0.59
Cc1cccc(-n2c(C)cc(/C=N/NC(N)=S)c2C)c1 2.21
Cc1ccc2nc3n(c(=O)c2c1)CCC3 0.127
CCN(CC)N=Nc1cccc(NC(C)=O)c1 0.863
COc1ccccc1C(=O)N1CC2(C)CC1CC(C)(C)C2 (stereo not drawn) -0.0792
Cc1ccc(S(=O)(=O)NCC(=O)N2CCN(c3ccccn3)CC2)cc1 0.248
CCOc1cc(/C=C(/C#N)c2ccc(Cl)cc2)cc(Cl)c1OCC(=O)O 1.07
Cc1ccc(C(NC(=O)N2CCCC2)C(Cl)(Cl)Cl)cc1F (stereo not drawn) 0.515
NC(=O)C1(C(N)=O)OC1c1ccc(Cl)cc1Cl (stereo not drawn) 0.219
COc1cc(NC(=O)COC(=O)c2cnc(C)cn2)c(C)cc1[N+](=O)[O-] -0.377
CCOC(=O)C1=C(CSc2nccn2C)NC(=O)NC1c1ccc(OC)cc1 (stereo not drawn) 0.553
COc1ccc(CC(NC(C)=O)C(=O)NC2CCN(C(=O)c3ccc(OC)c(OC)c3)CC2)cc1OC (stereo not drawn) -0.592
CC(C)C(=O)Nc1oc(-c2ccccc2)cc1C#N -0.0567
COCCNC(=O)CCCn1c(=O)c2ccccc2n(Cc2cccc([N+](=O)[O-])c2)c1=O -1.13
